USP17 inh: blocks human USP17 ubiquitin-rhodamine cleavage. A8MUK1. purified USP17, Ub-rhodamine cleavage fluorescence, 3 h. inhibition, % at 50 µM. 6.5% of 47,000 active
USP10 block: human USP10 deubiquitinase inhibition | purified USP10, Ub-rhodamine fluorescence, 60 min | inhibition, % at 20 µM | Q14694 | 1.1% of 47,000 active
USP28 inh: human USP28 deubiquitinase inhibition; 3% of 47,000 active; inhibition, % at 25 µM; purified USP28, Ub-rhodamine cleavage fluorescence, 30 min; AID 1645857; Q96RU2
USP30 block: human USP30 deubiquitinase inhibition; Q70CQ3; 5.3% of 47,000 active; purified USP30, Ub-rhodamine cleavage fluorescence; AID 1645860; inhibition, % at 25 µM
USP8 block: human USP8 deubiquitinase inhibition; AID 1645853; 4.2% of 47,000 active; P40818; inhibition, % at 20 µM; purified USP8, Ub-rhodamine cleavage fluorescence, 30 min
Each line names hits and unclear results; the compound was inactive in the other large screens. Most compounds without a hit are left out; they make up all but 13% or so of the library. No stated cut-off is given here; in the data, active means inhibition above about 30%; inactive means the rest.

COc1cccc(CC(=O)Nc2cc3c(cc2SC2CCCCC2)n(C)c(=O)n3C)c1	none
O=S1(=O)C[C@@H](N2CCN(c3ccccn3)CC2)[C@H](S(=O)(=O)c2ccccc2)C1	none (no result: USP28 inh, USP30 block)
Cc1ccc(-n2ncc3c2ncn2c(C)nnc32)cc1C	USP30 block 45
Cc1c2oc3c(C)ccc(C(=O)N[C@@H]4C(=O)N[C@H](C(C)C)C(=O)N5CCC[C@H]5C(=O)N(C)CC(=O)N(C)[C@@H](C(C)C)C(=O)O[C@@H]4C)c3nc-2c(C(=O)N[C@@H]2C(=O)N[C@H](C(C)C)C(=O)N3CCC[C@H]3C(=O)N(C)CC(=O)N(C)[C@@H](C(C)C)C(=O)O[C@@H]2C)c(N)c1=O	USP17 inh 34.7
Cc1ccc(C2c3c(C)nn(-c4ccccc4)c3Oc3ncn4nc(-c5ccccc5O)nc4c32)cc1 (stereo not drawn)	USP30 block 34, USP8 block 41
O=C1COc2ccc(C(=O)COC(=O)CCc3nc4ccccc4s3)cc2N1	USP17 inh 48, USP28 inh 32, USP30 block 30
COc1ccc(C(=O)Nc2cccc(-c3nc4ncccc4o3)c2)cc1	none
COc1ccccc1N1CCN(C(=O)c2cccc(N3C(=O)CCS3(=O)=O)c2)CC1	none
N#Cc1cc([N+](=O)[O-])ccc1NCC1COc2ccccc2O1 (stereo not drawn)	USP28 inh 47
O=C(Nc1ccc(N2CCCCC2)cc1)C1CCN(S(=O)(=O)c2ccc3c(c2)OCCCO3)CC1	none
CCn1cc2c3c(cccc31)CN(C(=O)c1c(F)cccc1F)CC2	none
N#Cc1ccccc1Cn1c(=O)n(CCCCC(=O)NCCc2ccccc2)c(=O)c2ccccc21	USP17 inh 78
COC(=O)c1ccc2c(=O)n(CCCCCC(=O)NCc3cccc(Cl)c3)c(=O)[nH]c2c1	USP17 inh 31, USP10 block 39, USP30 block 62, USP8 block 65
Cc1c(Cc2ccccc2)sc(NC(=O)c2ccc(Cl)cc2)c1C(N)=O	USP17 inh 32.5
Cc1nnc(-c2ccc3ccn(CC(=O)N4CCCc5ccccc54)c3c2)o1	USP17 inh 85.9, USP10 block 85.3, USP8 block 91.5 (no result: USP28 inh, USP30 block)
N#Cc1ccccc1Cn1c(=O)n(CCCCC(=O)NCc2ccco2)c(=O)c2ccccc21	USP17 inh 51
COC(=O)CCSc1nc2cc(OC)c(OC)cc2c(=N)n1Cc1cccc(C(F)(F)F)c1	none
COCc1cc(C)nc2sc3c(c12)NCN(c1ccc(C)c(Cl)c1)C3=O	none
CCc1cccc(NC(=O)CSC2=NS(=O)(=O)c3ccccc3N2CC)c1	none
O=C(Cc1c[nH]c2ncccc12)NC1CCN(Cc2ccccc2)CC1	none
O=C1Nc2ccc(S(=O)(=O)NCCCCCCNS(=O)(=O)c3ccc4c5c(cccc35)C(=O)N4)c3cccc1c23	USP28 inh 38
O=C(CCn1c(=O)c2ccccc2n(Cc2ccccc2F)c1=O)NCc1ccco1	USP10 block 39
Cc1ccccc1Cn1c(=O)n(CCC(=O)NCc2ccco2)c(=O)c2ccccc21	USP8 block 38
Cc1cccc(C(=O)NCC(=O)N2CCN(c3ccc(Cl)cc3)CC2)c1	USP17 inh 33, USP30 block 41
COc1cccc(NC(=O)c2cc(-c3ccccc3)n[nH]2)c1	none
COc1cccc2sc(N3CCN(c4nc5ccccc5s4)CC3)nc12	USP17 inh 77.1
Clc1ncc(CN2CCc3ccccc3C2)s1	USP28 inh 38, USP8 block 35
COc1ccc(N(C)C(=O)c2cc3c(=O)n(C)c4ccccc4n3n2)cc1	USP8 block 82
CCc1ccccc1NC(=O)Cn1c(SCc2ccc(F)cc2)nc2cccnc21	USP17 inh 86, USP10 block 36, USP28 inh 43, USP30 block 57, USP8 block 70
Cc1nn(-c2ccccc2)c(C)c1C(=O)OC(C)C(=O)Nc1cccc(C(F)(F)F)c1 (stereo not drawn)	none
Cn1cc(CCCC(=O)NCc2cccc(Cl)c2)c2ccccc21	none
Cn1c(=O)c2c(ncn2CC(O)CN2CCN(c3cccc(Cl)c3)CC2)n(C)c1=O (stereo not drawn)	none
O=c1cc(CNc2ccc(Br)cc2)nc2sccn12	none
O=c1cc(-c2ccncc2)nc(N2CCCC2)n1Cc1ccccc1	none
CN1C(=O)OC2(CCN(C(=O)c3ccccc3)CC2)c2ccccc21	none
CC(=O)c1ccc(NC(=O)c2ccc(N3CCCCS3(=O)=O)cc2Cl)cc1	USP17 inh 52, USP8 block 31
CNS(=O)(=O)c1cccc(C(=O)NCc2ccc(-c3ccc(F)cc3)o2)c1	none
Cc1cc(C)n2nc(C(=O)N3CCCC(c4ccn[nH]4)C3)cc2n1 (stereo not drawn)	none
O=C(NNC1=NC2(CCCC2)Cc2ccccc21)c1cccnc1	USP30 block 32
CCN1CCN(C(=O)c2sc(-c3ccc(F)cc3)nc2C)CC1	none
Cc1cc(-c2cc(C)[nH]n2)nc(C2CCN(S(C)(=O)=O)CC2)n1	none
CCc1ccc(N2CC(C(=O)OCc3cc(=O)oc4c(C)c(C)ccc34)CC2=O)cc1 (stereo not drawn)	USP17 inh 30.9, USP30 block 45.0
